Laboratory results: PubChem BioAssay (NCI)
About 79,000 compounds went through this panel and 15% of them were active in at least one assay; those are over-represented in the sample as a whole. Rule as the data show it: active = growth inhibition above about 70%; inactive = the rest.

What was measured:
[1] = NCI Yeast Anticancer Drug Screen. Data for the rad50 strain (AID 155);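 also: 0% = growth of vehicle-only cultures of the same strain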; conditions: S. cerevisiae rad50 strain growth inhibition; at 50.0 µM; hits give high values
Summary of the method: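 Compounds were tested on a yeast strain with an engineered DNA damage repair alteration; the reported value is growth inhibition normalised to vehicle treatment.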

[2] = NCI Yeast Anticancer Drug Screen. Data for the mec2-1 strain (AID 157); conditions: S. cerevisiae mec2-1 strain, at 50.0 µM, hits give high values
Summary of the method: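 Yeast mec2-1 mutant treated with compound. Readout: growth inhibition vs vehicle controls.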

[3] = NCI Yeast Anticancer Drug Screen. Data for the sgs1 mgt1 strain (AID 161);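 also: 0% = growth of cultures given vehicle only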; conditions: S. cerevisiae sgs1 mgt1 strain, at 50.0 µM, hits give high values
Summary of the method: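 Genetically altered yeast, compound exposure, growth inhibition relative to vehicle.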

[4] = NCI Yeast Anticancer Drug Screen. Data for the cln2 rad14 strain (AID 165);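 also: 0% = growth equal to vehicle treated cultures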; conditions: S. cerevisiae cln2 rad14 strain, at 50.0 µM, hits give high values
Summary of the method: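 cln2 rad14 yeast strain; compound exposure; growth inhibition read vs vehicle controls.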

[5] = NCI Yeast Anticancer Drug Screen. Data for the bub3 strain (AID 167); conditions: S. cerevisiae bub3 mutant strain, at 50.0 µM, hits give high values
Summary of the method: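 Growth of a checkpoint-deficient yeast mutant is measured after compound exposure. Values represent inhibition relative to vehicle.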

[6] = NCI Yeast Anticancer Drug Screen. Data for the mlh1 rad18 strain (AID 175); conditions: S. cerevisiae mlh1 rad18 strain growth inhibition; at 50.0 µM; hits give high values
Summary of the method: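 Yeast w/ defined DNA-repair lesions; compound exposure; growth vs vehicle controls → % inhibition.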

Measured: growth inhibition

Cc1cccc(-c2cc(=O)c3c(C)ccnc3[nH]2)c1
inactive: [1] 10.3% | [2] -1% | [3] -0.85% | [4] -4.5% | [5] -3.3% | [6] -12.9%

COc1ccc(C2OCCCO2)cc1
inactive: [1] 13.5% | [2] -19.1% | [3] -6.45% | [4] -34.4% | [5] -27.4% | [6] 4.45%

C/C(=N/NC(N)=O)C1CCC(C)CC1 (stereo unspecified)
inactive: [1] 39% | [2] 31.8% | [3] 21.9% | [4] 12.3% | [5] 8.2% | [6] 31%

COc1ccc2[nH]c(C)cc2c1CN
inactive: [1] -0.65% | [2] -14.3% | [3] 15.1% | [4] -24.9% | [5] -20.2% | [6] 26.4%

Nc1ncccc1C(=O)O
inactive: [1] 2.55% | [2] -1.05% | [3] -2.8% | [4] -12.1% | [5] -0.35% | [6] -3.05%

CC(=O)OCC1OC(n2cnc([N+](=O)[O-])c2C#N)C(OC(C)=O)C1OC(C)=O (stereo unspecified)
inactive: [1] 28.6% | [2] 14.7% | [3] 22.3% | [4] 30.1% | [5] 3.45% | [6] 34.3%

CCCCC(=O)Nc1ccc(Cl)cc1
inactive: [1] 18.2% | [2] 7.8% | [3] 6.5% | [4] 8.2% | [5] -19.9% | [6] 11.7%

Cc1ccsc1C(=O)c1ccccc1[N+](=O)[O-]
inactive: [1] -3.65% | [2] -13.3% | [3] -6.7% | [4] -20.8% | [5] -7.35% | [6] 6.25%

CCC[N+](C)(C)C
inactive: [1] 5.65% | [2] -28.2% | [3] -1.15% | [4] 6.4% | [5] 1.6% | [6] -5.45%

CC1(C)[C@H]2Cc3c(ccc4c3C(=O)OC4=O)[C@@H]1C2
inactive: [1] 6.75% | [2] -3.9% | [3] 0.35% | [4] -30.6% | [5] -17.4% | [6] 2.45%

Cn1c(=O)c(C(=O)NC23CC4CC(CC(C4)C2)C3)c(O)c2ccccc21
inactive: [1] -44.2% | [2] -37% | [3] -46.5% | [4] -16.3% | [5] -53% | [6] -19.9%

C/C(N=NS(=O)(=O)c1c(C)cc(C)cc1C)=C1\C=CC=CN1O
inactive: [1] -26.4% | [2] -10.2% | [3] -8.25% | [4] -6.95% | [5] 4.15% | [6] -18.8%

N#CCc1c(F)c(F)c(F)c(F)c1F
inactive: [1] 6.8% | [2] 5.75% | [3] 14.4% | [4] 3.2% | [5] 10.5% | [6] 2.6%

O=C(O)CNC(=O)CNC(=O)c1ccc2ccccc2n1
inactive: [1] 2.7% | [2] -4.05% | [3] 11.1% | [4] 10.7% | [5] -14.3% | [6] 15.9%

COC12C=CC(CC1)C1C(=O)C=CC(=O)C12 (stereo unspecified)
inactive: [1] -36.5% | [2] -31.4% | [3] -4.7% | [4] -39.3% | [5] -24.2% | [6] -21.4%

COc1ccc(N2C(=O)/C(=C\c3ccc(N(CCC#N)CCC#N)cc3)N=C2COc2ccccc2)cc1
inactive: [1] 0.8% | [2] -2.2% | [3] 4.45% | [4] 8.7% | [5] -1.35% | [6] 1.3%

Cc1ccc(S(=O)(=O)Nc2ccc([N+](=O)[O-])cc2[N+](=O)[O-])cc1
inactive: [1] 17.5% | [2] 15.3% | [3] -1.65% | [4] 9.85% | [5] 1.15% | [6] 17.8%

Cc1ccc(N2CCN(C(=O)c3ccccc3)CC2)cc1
inactive: [1] -16.9% | [2] 1.55% | [3] -2.45% | [4] -13.6% | [5] 16.5% | [6] -9.35%

O=C1CC(=O)N2CCCCC2N1 (stereo unspecified)
inactive: [1] -17.7% | [2] -5.15% | [3] -0.25% | [4] -10.9% | [5] 6.4% | [6] -25.7%

N#CC1CCCC[N-]1.[NH-]CC[N-]CC[NH-].[Pt+4] (stereo unspecified)
inactive: [1] 57.9% | [2] 17.2% | [3] 53.6% | [4] -10.1% | [5] 4.05% | [6] 43%

CC(C)CCC(=O)OC/C(=N\Nc1ccc([N+](=O)[O-])cc1[N+](=O)[O-])c1ccc(-c2ccccc2)cc1
inactive: [1] -17.7% | [2] 12.5% | [3] -15.8% | [4] -35.6% | [5] 1.9% | [6] 14.8%
